{"source": "PubChem BioAssay (NCI)", "note": "Several values for one entry are separate records, joined by “and”; a condition that tells them apart may be missing. Equal entries are not always repeated. The panel holds about 83,000 compounds, 20% with a hit somewhere; the sample as a whole holds those more often.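 Cells were grown in 96-well plates and exposed to the test compound at a single concentration for 48 hours; results are reported as percent growth, with values below 10 considered active.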 Activity calls are given as the source filed them."}
{"tested_on": "MDA-MB-468 breast", "test": "NCI-60 one-dose screen, 48 h (100 = growth as untreated, 0 = no growth, -100 = all killed)", "settings": "10 µM unless noted"}
{"smiles": "O=S(=O)(Nc1ccc(-n2cnc3cc(-c4ccc(O)cc4)ccc32)cc1)c1ccccc1", "growth": "100% (inactive)"}
{"smiles": "C=CCn1c(SCC(=O)Nc2ccc(C(=O)/C=C/c3ccc(C)cc3)cc2)nnc1-c1c[nH]c2ccccc12", "growth": "85.3% (inactive)"}
{"smiles": "COc1cccc(-c2ccc3c(c2)C2CCN(Cc4ccccc4)C3C2)c1", "note": "(stereo not given)", "growth": "67.9% (inactive)"}
{"smiles": "COc1cc(-c2cc(/C=C3\\CCCCC3=O)[nH]n2)cc(OC)c1OC", "growth": "85.2% (inactive)"}
{"smiles": "CC(=O)Nc1ccc(-n2cnc3cc(-c4ccc(OCCN5CCCCC5)cc4)ccc32)cc1", "growth": "115% (inactive)"}
{"smiles": "COc1cc(C(=O)/C=C/c2cccc(Nc3ccnc4cc(Cl)ccc34)c2)cc(OC)c1OC", "growth": "-49.5% (active)"}
{"smiles": "CN1Cn2c(ccc2C(F)(F)F)C(=O)CS1(=O)=O", "growth": "115% (inactive)"}
{"smiles": "CCCNC(=O)Oc1ccc(/C(=C(/C)Cc2ccc(OC)cc2)c2ccc(OCCN3CCCCC3)cc2)cc1", "growth": "79.6% (inactive)"}
{"smiles": "C#C[C@]1(O)CC[C@H]2[C@@H]3CC=C4c5nc(Nc6ccccc6[N+](=O)[O-])sc5CC[C@]4(C)[C@H]3CC[C@@]21C", "growth": "70.7% (inactive)"}
{"smiles": "Cn1c2ccccc2c2nn(C(=O)c3ccccc3)c(=O)nc21", "growth": "107% (inactive)"}
{"smiles": "COc1cc2cn3c4ccc(O)cc4[nH]c(=O)c3c2cc1OC", "growth": "-27.4% (active)"}
{"smiles": "N#Cc1c(-c2ccc(Cl)cc2)n(O)c2ccccc12", "growth": "-3.01% (active)"}
{"smiles": "CC(C)(C)c1cc(-c2nc3ccc(N4CCN(CCO)CC4)cc3[nH]2)cc(C(C)(C)C)c1O", "growth": "52.7% (inactive)"}
{"smiles": "COC(=O)[C@H](Cc1ccccc1)NC(=O)[C@@H](OC)[C@@H]1Cc2cc3cc(OC4CC(OC5CC(O)C(O)C(C)O5)C(O)C(C)O4)c(C)c(O)c3c(O)c2C(=O)[C@H]1OC1CC(OC2CC(OC3CC(C)(O)C(O)C(C)O3)C(O)C(C)O2)C(O)C(C)O1", "note": "(stereo not given in full)", "growth": "-36.7% (active)"}
{"smiles": "Fc1ccc(-c2cc3nc(C(Cl)Cl)nc(-c4cccs4)n3n2)cc1", "growth": "-46.8% (active)"}
{"smiles": "CCOC(=O)c1cc2c(n1Cc1cc(OC)c(OC)c(OC)c1)-c1nc(N)sc1CCC2", "growth": "35.8% (inactive)"}
{"smiles": "C/C(=N\\NC(N)=O)c1c(O)sc(=O)[nH]c1=O", "growth": "97.4% (inactive)"}
{"smiles": "CCC(C)NCc1ccccc1", "note": "(stereo not given)", "growth": "100% (inactive)"}
{"smiles": "COc1ccc(S(=O)(=O)NCCCNc2nccc(-c3c(-c4ccc(F)cc4)nc4sccn34)n2)cc1", "growth": "61.2% (inactive)"}
{"smiles": "O=c1[nH]c(Sc2sc3ccc(Cl)cc3c2CBr)nc(=S)[nH]1", "growth": "19.1% (inactive)"}
{"smiles": "CC(=O)n1cc(C=O)c2ccccc21", "growth": "112% (inactive)"}
{"smiles": "CC(O)(CO)c1ccccc1", "note": "(stereo not given)", "growth": "99.6% (inactive)"}
{"smiles": "CC(=O)N(O)c1ccc(/C=C/c2ccccc2)cc1", "growth": "-63.5% (active)"}
{"smiles": "COc1ccc(-c2nn(-c3ccc(NC(=O)Nc4cc(C(F)(F)F)cc(C(F)(F)F)c4)cc3)cc2-c2ccncc2)cc1Cl", "growth": "-11.6% (active)"}
{"smiles": "COc1ccc(OC)c(NC2=C(Cl)C(=O)C(C)=C(C)C2=O)c1", "growth": "-31.6% (active)"}
{"smiles": "COc1ccc(NC(=O)c2sc3nc(C)c(C(=O)CCc4cccc(OC)c4)cc3c2N)cc1", "growth": "29.6% (inactive)"}
{"smiles": "COC(=O)Nc1nc2ccc(C(=O)c3ccccc3N(C)C3COC3)cc2[nH]1", "growth": "23.8% (inactive)"}
{"smiles": "COC(=O)[C@H](Cc1ccc(O)cc1)NC(=O)[C@@H](OC)[C@@H]1Cc2cc3cc(OC4CC(OC5CC(O)C(O)C(C)O5)C(O)C(C)O4)c(C)c(O)c3c(O)c2C(=O)[C@H]1OC1CC(OC2CC(OC3CC(C)(O)C(O)C(C)O3)C(O)C(C)O2)C(O)C(C)O1", "note": "(stereo not given in full)", "growth": "-25.5% (active)"}
{"smiles": "CN1CCN(CCCOc2cccc3nc(Nc4ccc(F)c(F)c4)ccc23)CC1", "growth": "-67.3% (active)"}
{"smiles": "O=[N+]([O-])C=C(c1ccccc1)c1ccccc1", "growth": "-4.43% (active)"}
{"smiles": "CC[C@H](C)[C@@H]1NC(=O)[C@H](Cc2ccc(O)cc2)N(C)C(=O)[C@H](Cc2ccccc2)NC(=O)CN(C)C(=O)[C@@H]2CCCN2C(=O)[C@@H](Cc2ccccc2)N(C)C(=O)[C@H](CC(C)C)NC1=O", "growth": "-13.3% (active)"}
{"smiles": "O=C(O)c1cn(C2CC2)c2cc(N3CCN(C(=O)CSc4nnc(-c5ccc(Cl)cc5)n4-c4ccccc4)CC3)c(F)cc2c1=O", "growth": "101% (inactive)"}
{"smiles": "COCCn1cc(-c2nc(-c3cc4cccnc4n3CCOC)cs2)c2cc(OC)ccc21", "growth": "-18.4% (active)"}
{"smiles": "COc1cc(-c2cc(/C=C3\\C(=O)Nc4ccccc43)[nH]n2)cc(OC)c1OC", "growth": "82% (inactive)"}
{"smiles": "CC(=O)O[C@@H]1C[C@]2(C)[C@H]3[C@H](O)C[C@@H]4C5=CC(C)(C)CC[C@]5(C)CC[C@@]4(C)[C@]3(C)CC[C@H]2C(C)(C)[C@H]1O", "growth": "116% (inactive)"}
{"smiles": "CO[C@H]1C[C@@H]2CC[C@@H](C)[C@@](O)(O2)C(=O)C(=O)N2CCCC[C@H]2C(=O)O[C@H]([C@H](C)C[C@@H]2CC[C@@H](OP(C)(C)=O)[C@H](OC)C2)CC(=O)[C@H](C)/C=C(\\C)[C@@H](O)[C@@H](OC)C(=O)[C@H](C)C[C@H](C)\\C=C/C=C/C=C/1C", "growth": "39.9% (inactive)"}
{"smiles": "COc1cc(OC)c(/C=C/c2cc[n+](C)c3ccccc23)c(OC)c1", "growth": "-20.6% (active)"}
{"smiles": "COc1cc(Cl)cc(-c2nn(-c3cccc(NC(=O)Nc4ccc(Cl)c(Cl)c4)c3)cc2-c2ccncc2)c1", "growth": "0.718% (active)"}
{"smiles": "NC(=S)N/N=C\\c1nccc2c(C(F)(F)F)cccc12", "growth": "-64.8% (active)"}
{"smiles": "Cn1cnc([N+](=O)[O-])c1Sc1ncnc2nc[nH]c12", "growth": "-4.47% (active) and 77.7% (inactive)"}
